# In PubChem BioAssay:
# The source made the active and inactive calls. Unless noted, how the calls were made is not given here.
# How the values were obtained:
# [1] = resazurin metabolic signal in HepG2 cells – cell-based, resazurin fluorescence, 24 h, PK04 Diversity Set, profiling panel (AID 1172); conditions: HepG2 viability, higher = more signal; further: test concentration not given here
# [2] = budding yeast growth changes without added modifier – OD600, strain BY4716, 24 h, basal condition, primary screen (AID 1173); conditions: S. cerevisiae BY4716 growth, OD600, 24 h; higher = more signal, called active from +8 up or from −8 down
# [3] = viability profiling in MM1S myeloma cells – cell-based, resazurin fluorescence, basal, 24 h, PK04 Diversity Set, profiling panel (AID 1174); conditions: higher = more signal, called active from +8 up or from −8 down;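 further: MM1S multiple myeloma cell line; test concentration not given here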
# [4] = molecular target: Dihydroorotate dehydrogenase (quinone), mitochondrial (Plasmodium falciparum (isolate 3D7)) (UniProt Q08210); assay: inhibition of P. falciparum DHODH – biochemical, C-terminal His tag, absorbance 600 nm, primary screen (AID 1175); conditions: PfDHODH enzyme, DCIP absorbance 600 nm; higher = more signal, called active from +8 up or from −8 down;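 further: recombinant parasite enzyme with a five histidine tag at its C terminus; test concentration not given here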
# Dihydroorotate dehydrogenase (quinone), mitochondrial (Plasmodium falciparum (isolate 3D7)), sequence (Q08210 whole entry, looked up): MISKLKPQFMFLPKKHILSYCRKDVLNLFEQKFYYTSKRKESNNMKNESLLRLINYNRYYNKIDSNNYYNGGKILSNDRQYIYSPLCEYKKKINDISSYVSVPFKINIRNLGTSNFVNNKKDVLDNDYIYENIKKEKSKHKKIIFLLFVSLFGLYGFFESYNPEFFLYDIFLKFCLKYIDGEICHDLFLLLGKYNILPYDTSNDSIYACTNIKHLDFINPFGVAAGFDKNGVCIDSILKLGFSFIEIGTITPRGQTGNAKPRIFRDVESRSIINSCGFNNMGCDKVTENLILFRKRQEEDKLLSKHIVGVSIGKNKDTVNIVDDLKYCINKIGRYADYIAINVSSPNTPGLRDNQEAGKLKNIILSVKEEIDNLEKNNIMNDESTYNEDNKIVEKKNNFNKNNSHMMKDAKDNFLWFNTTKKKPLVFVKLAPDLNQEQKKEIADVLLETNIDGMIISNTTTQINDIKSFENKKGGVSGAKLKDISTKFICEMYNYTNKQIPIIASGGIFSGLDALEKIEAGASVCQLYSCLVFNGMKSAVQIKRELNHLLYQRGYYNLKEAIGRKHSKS
# [5] = inhibition of PAO1 biofilm formation – strain PAO1, LB-PBS medium, absorbance 600 nm, primary screen (AID 1176); further: test concentration not given here; conditions: P. aeruginosa PAO1 growth/biofilm, A600, 12 h; higher = more signal
# [6] = growth modulation of vineyard yeast isolate – strain RM11-1a, OD600, basal, 24 h, primary screen (AID 1177);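 further: cultures grown under basal conditions with no added stressor; test concentration not given here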; conditions: S. cerevisiae RM11-1a growth, OD600, 24 h; higher = more signal, called active from +8 up or from −8 down
# [7] = growth of efflux-deficient E. coli DRC39 – strain DRC39, OD650, 24 h, E. coli filamentation inducers, primary screen (AID 1178);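 further: growth measured as culture turbidity by optical density at 650 nm; test concentration not given here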; conditions: E. coli DRC39 acrAB, higher = more signal, called active from +8 up or from −8 down
# [8] = growth of efflux-deficient E. coli DRC39 – strain DRC39, OD650, 48 h, E. coli filamentation inducers, primary screen (AID 1179);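 further: screen aims at cell division blockers that make cells filament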; conditions: E. coli DRC39 delta-acrAB growth, higher = more signal, called active from +8 up or from −8 down
# [9] = viability profiling in RPMI8226 myeloma cells – cell-based, resazurin fluorescence, basal, 24 h, PK04 Diversity Set, profiling panel (AID 1180); conditions: higher = more signal;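 further: RPMI8826 multiple myeloma cell line at 5000 cells per well; test concentration not given here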
# [10] = molecular target: E3 ubiquitin-protein ligase XIAP (Homo sapiens) (UniProt P98170); assay: small molecules binding XIAP protein – biophysical, small-molecule microarray, fluorescence 635 nm, primary screen (AID 1181); conditions: higher = more signal;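 further: score merges 667 nm emission and signal to noise over triplicate slides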
# E3 ubiquitin-protein ligase XIAP (Homo sapiens), sequence (P98170 whole entry, looked up): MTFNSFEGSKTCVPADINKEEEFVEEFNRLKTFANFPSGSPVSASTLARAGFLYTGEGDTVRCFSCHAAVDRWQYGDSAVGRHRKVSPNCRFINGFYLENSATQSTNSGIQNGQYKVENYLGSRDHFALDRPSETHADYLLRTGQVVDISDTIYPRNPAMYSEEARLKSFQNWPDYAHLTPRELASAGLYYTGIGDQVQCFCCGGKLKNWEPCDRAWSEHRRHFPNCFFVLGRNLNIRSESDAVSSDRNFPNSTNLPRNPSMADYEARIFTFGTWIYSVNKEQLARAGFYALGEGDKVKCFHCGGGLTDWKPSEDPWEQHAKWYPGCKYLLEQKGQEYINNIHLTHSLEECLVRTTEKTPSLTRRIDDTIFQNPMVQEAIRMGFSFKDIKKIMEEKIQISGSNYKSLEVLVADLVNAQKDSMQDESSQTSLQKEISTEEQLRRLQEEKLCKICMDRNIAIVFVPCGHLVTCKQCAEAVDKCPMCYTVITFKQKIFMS
SMILES,z-score [1],z-score [2],z-score [3],composite z-score [4],z-score [5],z-score [6],z-score [7],z-score [8],z-score [9],composite z-score [10]
O=C(c1ccccc1)N1C(=O)[C@@]2(Cc3ccccc31)N=C(c1ccc(OCCCO)cc1)O[C@H]2c1ccccc1,-1.01,-0.123 (inactive),-2.94 (inactive),-0.138 (inactive),0.702 (inactive),0.655 (inactive),-0.399 (inactive),-0.239 (inactive),-3.43,0.327
NCCCCCCNC(=O)[C@@H]1C[C@@H]2C(=O)NCC(=O)N2[C@@H]1c1ccc(O)cc1,-0.45,0.333 (inactive),1.02 (inactive),0.99 (inactive),0.696 (inactive),0.681 (inactive),-0.0366 (inactive),-0.697 (inactive),0.08,0.0761
COCCOC(=O)N1C(=O)[C@@]2(c3cc(C#Cc4ccc(OC)cc4)ccc31)[C@H](c1ccc(OCCO)cc1)N1[C@H](c3ccccc3)[C@H](c3ccccc3)OC(=O)[C@H]1[C@@H]2C(=O)N1CCN(c2ncccn2)CC1,-0.107,3.4 (inactive),0.202 (inactive),-1.76 (inactive),1.9 (inactive),3.43 (inactive),0.129 (inactive),-0.312 (inactive),0.55,0.0623
CCCC[C@@H]1C[C@H]1[C@@H](NC(=O)c1ccco1)c1ccccc1C(F)(F)F,-0.153,1.67 (inactive),-1.25 (inactive),-0.265 (inactive),-0.0298 (inactive),-0.064 (inactive),-0.714 (inactive),-0.127 (inactive),-0.594,0.271
Cc1ccc(S[C@]2(C(=O)NCCCN(C)C)CC(=O)N(Cc3cc(C(F)(F)F)cc(C(F)(F)F)c3)[C@@H]2c2ccc(CO)cc2I)cc1,-0.274,-4.35 (inactive),-3.04 (inactive),-0.0868 (inactive),0.323 (inactive),-0.514 (inactive),0.392 (inactive),0.786 (inactive),-2.62,-0.0795
CCCCCCc1nc(-c2cc(C)c(OC)c(C)c2)cc2c1[Si](C(C)C)(C(C)C)OC2,-0.206,-1.09 (inactive),0.401 (inactive),-3.17 (inactive),-0.747 (inactive),-0.493 (inactive),0.615 (inactive),0.641 (inactive),-0.11,0.0537
COCCOC(=O)N1C(=O)[C@@]2(c3cc(C#Cc4ccc(OC)cc4)ccc31)[C@H](c1ccc(O)cc1)N1[C@H](c3ccccc3)[C@H](c3ccccc3)OC(=O)[C@H]1[C@@H]2C(=O)N1CCc2cc(OC)c(OC)cc2C1,0.28,-0.465 (inactive),-0.0918 (inactive),-0.463 (inactive),0.457 (inactive),-0.694 (inactive),-0.232 (inactive),-0.779 (inactive),0.572,-0.197
O=C1NC(=O)C2C1C=CC(C(O)c1cc(C(F)(F)F)cc(C(F)(F)F)c1)N2Nc1ccccn1 (stereo not given),-0.85,0.885 (inactive),-1.27 (inactive),-1.14 (inactive),1.36 (inactive),0.0176 (inactive),-0.509 (inactive),-1.42 (inactive),-1.2,-0.152
C=C(COC)/C(=C/C[C@@H](OC(C)=O)c1ccc(OCCO)cc1)c1cnc2ccccc2c1,0.638,-1.39 (inactive),0.748 (inactive),-5.97 (inactive),-0.128 (inactive),-1.49 (inactive),1.06 (inactive),0.968 (inactive),0.371,0.241
O=C1C[C@@](C(=O)NCCN2CCOCC2)(c2ccc([N+](=O)[O-])cc2)[C@@H](c2ccc(CO)cc2I)N1CC12CC3CC(CC(C3)C1)C2,-5.11,-12.9 (active),-6.88 (inactive),-0.227 (inactive),0.941 (inactive),-21.4 (active),-0.272 (inactive),-0.305 (inactive),-5.62,-0.0095
C=C(COC)C(=O)CC[C@@H](OC(C)=O)c1ccc(CO)o1,-0.173,0.227 (inactive),0.145 (inactive),-3.24 (inactive),0.838 (inactive),-1.23 (inactive),-0.216 (inactive),-0.107 (inactive),0.0972,0.383
[N-]=[N+]=Nc1ccccc1[C@H]1OC(c2ccc(OCCCO)cc2)=N[C@@]1(CCS(=O)(=O)c1ccccc1)C(N)=O,-0.183,-1.06 (inactive),0.952 (inactive),0.22 (inactive),0.897 (inactive),-0.167 (inactive),0.981 (inactive),-0.319 (inactive),0.187,0.291
CCCC=C(CCC)[C@@H](NC(=O)c1cccs1)c1ccc(C(F)(F)F)cc1,0.74,0.872 (inactive),0.116 (inactive),-4.81 (inactive),1.69 (inactive),0.196 (inactive),0.224 (inactive),-0.262 (inactive),0.455,0.309
CN(C)CCCC[C@@H]1NC(=O)[C@H]2C[C@@H](C(=O)NCCCCCCN)[C@@H](c3ccc(O)cc3)N2C1=O,-0.24,-0.343 (inactive),0.696 (inactive),-1.31 (inactive),-0.338 (inactive),0.578 (inactive),0.332 (inactive),0.458 (inactive),0.683,0.121
CCOC(=O)C[C@H]1[C@H](OC(=O)c2ccc(C(=O)c3ccccc3)cc2)[C@@H](NC(=O)c2ccc3ccccc3n2)c2cc(OCCCO)ccc2N1C(=O)c1ccccc1,-0.0237,0.854 (inactive),-0.266 (inactive),-0.203 (inactive),0.0186 (inactive),-0.0492 (inactive),-0.28 (inactive),-0.211 (inactive),-0.999,-0.0326
C=CCC(OC(C)=O)[C@@H]1[C@@H](N(Cc2ccc(-c3ccccc3)cc2)C(=O)Cc2ccc(OC)cc2)c2cc(OCCCO)ccc2N1C(=O)Cc1ccc2ccccc2c1 (stereo not given in full),-0.978,-0.34 (inactive),-0.541 (inactive),0.0513 (inactive),0.562 (inactive),-0.726 (inactive),-0.39 (inactive),-0.851 (inactive),-0.798,0.098
O=C(NCCO)C1=C[C@H](Oc2ccccc2I)[C@@H](O)[C@H](N(Cc2ccco2)C(=O)Cc2ccccc2)C1,-1.23,-0.279 (inactive),-0.123 (inactive),1.06 (inactive),-0.848 (inactive),0.552 (inactive),-0.49 (inactive),-0.666 (inactive),-0.328,-0.052
CCN(CC)c1ccc(N2CC=CC34O[C@@H]5C=CCCOC(=O)C5[C@H]3C(=O)N(CCCCCCO)[C@@H]4C2=O)cc1 (stereo not given in full),0.846,-1.04 (inactive),1.55 (inactive),-0.324 (inactive),0.786 (inactive),-1.31 (inactive),1.07 (inactive),0.534 (inactive),1.04,0.127
C=CCC(OC(C)=O)[C@@H]1[C@@H](N(Cc2ccc(-c3cccc(C(F)(F)F)c3)o2)C(=O)c2ccc(C)cc2)c2cc(OCCCO)ccc2N1C(=O)Cc1ccc2ccccc2c1 (stereo not given in full),0.358,-0.219 (inactive),0.837 (inactive),-0.802 (inactive),-0.312 (inactive),0.476 (inactive),-0.333 (inactive),0.409 (inactive),1.22,-0.0286
Cc1ccc([C@@H]2C[C@@H](Sc3ccccc3)[C@H](C(=O)O)CN2S(=O)(=O)c2ccc(C)cc2)cc1,0.391,-1.58 (inactive),-1.48 (inactive),-0.351 (inactive),0.657 (inactive),0.455 (inactive),-0.634 (inactive),-0.518 (inactive),-0.738,0.312
COc1cc2c(cc1O)C(C1CC1)N(Cc1sc3ccccc3c1Cl)CC2 (stereo not given),-1.58,-18.3 (active),-0.789 (inactive),-0.931 (inactive),-1.33 (inactive),-22 (active),0.531 (inactive),-0.75 (inactive),-1.42,-0.031
C=CCOC(=O)[C@H]1[C@@H]2C(=O)O[C@@H](c3ccccc3)[C@@H](c3ccccc3)N2[C@@H](c2ccc(OCCOC(=O)[C@H]3C[C@H]4C(=O)N[C@@H](CCCCNC(C)=O)C(=O)N4[C@H]3c3ccc(O)cc3)cc2)[C@]12C(=O)Nc1ccc(I)cc12,0.452,-0.371 (inactive),-1.18 (inactive),-0.325 (inactive),1.14 (inactive),1.38 (inactive),-1.83 (inactive),-1.16 (inactive),-0.745,-0.0784
C=CCNC(=O)[C@@H]1[C@H]2C(=O)O[C@H](c3ccccc3)[C@H](c3ccccc3)N2[C@H](c2ccccc2OCCO)[C@@]12C(=O)N(C(=O)OCCOC)c1ccccc12,-1.59,1.86 (inactive),-1.12 (inactive),0.693 (inactive),2.26 (inactive),3.27 (inactive),0.0191 (inactive),-0.476 (inactive),-1.65,-0.0559
CC(=O)NCCCC[C@@H]1NC(=O)[C@H]2C[C@@H](C(=O)NCCCCCCNC(=O)CS)[C@@H](c3ccc(O)cc3)N2C1=O,-0.294,0.429 (inactive),-0.523 (inactive),0.761 (inactive),1.08 (inactive),0.518 (inactive),-0.622 (inactive),-1.35 (inactive),-0.803,0.125
C=C(CC1([C@@H](NP(=O)(c2ccccc2)c2ccccc2)[C@H]2C[C@@H]2CCCC)CC1)c1ccccc1,2.02,1.06 (inactive),1.07 (inactive),-0.424 (inactive),0.812 (inactive),0.753 (inactive),-0.167 (inactive),-0.821 (inactive),3.34,-0.167
